The results in this text go back to the antibiotic and cytotoxicity screens of Wong et al. (2023).

Molecules are shown by their SMILES. Among all 39,000 compounds or so, about 3,300 (8.5%) were called active. The full list was thinned out, with actives kept by preference.

In this assay the test system is HepG2. The experiment in a line: cytotoxicity call (relative viability < 0.9). To be noted: 10 µM.
Take `C[C@H]1CN([C@@H](C)CO)C(=O)c2cc(C#Cc3ccncc3)cnc2O[C@H]1CN(C)S(=O)(=O)c1ccccc1F`: the cytotoxicity call was “active”.

With `CCOC(=O)CC(=O)c1ccn(C)n1`, the cytotoxicity call was “inactive”.

Regarding `CO[C@H](CN(C)S(=O)(=O)c1cn(C)cn1)[C@H](C)CN(C(=O)Nc1ccc(C(F)(F)F)cc1)[C@H](C)CO`, the cytotoxicity call was “inactive”.

With `C[C@@H]1CN([C@H](C)CO)C(=O)c2cc(C#CC3(O)CCCC3)cnc2O[C@H]1CN(C)C(=O)Cc1cccnc1`, the cytotoxicity call is “inactive”.

Take `CCO[C@@H]1OC(C(=O)N2CCN(Cc3ccc4c(c3)OCO4)CC2)=C[C@H](C)[C@H]1CCCOC(=O)NCCCCCC(=O)NO`: the cytotoxicity call is “inactive”.

For the compound `C[C@H](O)C#Cc1ccc2c(c1)O[C@@H](CN(C)C)[C@@H](C)CN([C@@H](C)CO)S2(=O)=O`, the cytotoxicity call is “inactive”.

On to `C[C@@H]1CN([C@H](C)CO)C(=O)c2cccc(NC(=O)Nc3ccc(F)cc3)c2O[C@H]1CN(C)C(=O)Nc1ccc(C(F)(F)F)cc1`, for which the cytotoxicity call was “inactive”.

With `CNC(=O)c1c(F)cccc1Nc1nc(Nc2cc3c(cc2OC)CCN3C(=O)CN(C)C)nc2[nH]ccc12`, the cytotoxicity call is “active”.

On to `C=C(C)C1CCC2(C(=O)O)CCC3(C)C(CCC4C5(C)CCC(O)C(C)(C)C5CCC43C)C12` (stereo not given), for which the cytotoxicity call was “inactive”.

Consider `C[C@@H]1CN([C@@H](C)CO)C(=O)c2cc(NS(=O)(=O)c3cccs3)ccc2O[C@H]1CN(C)Cc1ccncc1`, for which the cytotoxicity call was “inactive”.

Regarding `C[C@H](CO)N1C[C@H](C)[C@H](CN(C)C(=O)Cc2ccccc2)OCCCC[C@H](C)Oc2ccc(NC(=O)Nc3ccc(F)cc3)cc2C1=O`, the cytotoxicity call is “inactive”.

Turning to `C[C@@H]1CN([C@@H](C)CO)C(=O)c2cc(NC(=O)Nc3ccc(C(F)(F)F)cc3)ccc2O[C@@H]1CN(C)C(=O)Nc1cccc2ccccc12`, the cytotoxicity call is “inactive”.

As for `CC(=O)OC1CCC2(C)C(CCC3C2CCC2(C)C3CC3OC4(CCC(C)CO4)C(C)C32)C1` (stereo not given), the cytotoxicity call is “inactive”.

In the case of `Cc1noc(C)c1NC(=O)N[C@@H]1CC[C@@H](CC(=O)NCCCN(C)C)O[C@@H]1CO`, the cytotoxicity call was “inactive”.

Turning to `C[C@H]1CN([C@@H](C)CO)C(=O)Cc2cc(NC(=O)Cn3cnnn3)ccc2O[C@@H]1CN(C)C(=O)Nc1ccc(C(F)(F)F)cc1`, the cytotoxicity call is “inactive”.

Turning to `Cc1ccc2c(Br)cc(Br)c(OC(=O)c3ccccc3)c2n1`, the cytotoxicity call is “active”.

For `C[C@H]1CN([C@@H](C)CO)C(=O)c2c(c3ccccc3n2C)-c2ccccc2CO[C@@H]1CN(C)C(=O)c1ccc(F)cc1`, the cytotoxicity call is “inactive”.

Regarding `CC(C)NC(=O)Nc1ccc2c(c1)C(=O)N([C@H](C)CO)C[C@@H](C)[C@@H](CN(C)S(=O)(=O)c1cn(C)cn1)OCCCC[C@H](C)O2`, the cytotoxicity call was “inactive”.

As to `C[C@@H]1CCCCO[C@@H](CN(C)C(=O)Nc2ccc(F)cc2)[C@H](C)CN([C@@H](C)CO)C(=O)c2cc(NC(=O)Nc3ccc(F)cc3)ccc2O1`, the cytotoxicity call was “inactive”.

For the compound `COc1ccc2c3c([nH]c2c1)[C@H](CO)N(C[C@]13CCN(CCc2ccccc2)CC1)C(=O)CN1CCOCC1`, the cytotoxicity call was “inactive”.

In the case of `C[C@@H]1CN([C@H](C)CO)C(=O)Cc2cc(NC(=O)Nc3ccc(C(F)(F)F)cc3)ccc2O[C@H]1CN(C)S(=O)(=O)c1ccc(Cl)cc1`, the cytotoxicity call is “inactive”.

Regarding `Cc1noc(C)c1S(=O)(=O)Nc1ccc2c(c1)C(=O)N([C@H](C)CO)C[C@@H](C)[C@@H](CN(C)Cc1ccccc1)OCCCC[C@@H](C)O2`, the cytotoxicity call is “inactive”.

As for `COc1ccc(S(=O)(=O)Nc2ccc3c(c2)C(=O)N([C@H](C)CO)C[C@@H](C)[C@@H](CN(C)C(=O)CCC(F)(F)F)OCCCC[C@@H](C)O3)cc1`, the cytotoxicity call is “inactive”.

With `C[C@@H]1CN([C@H](C)CO)C(=O)Cc2cc(NC(=O)Cc3ccccc3)ccc2O[C@H]1CN(C)Cc1ccc(C(F)(F)F)cc1`, the cytotoxicity call is “inactive”.

`Oc1c(Cl)cc(Cl)c2cccnc12`: the cytotoxicity call is “active”.

`COCCNC(=O)C[C@@H]1CC[C@@H]2[C@@H](COc3ccc(NC(=O)Nc4cccc(F)c4)cc3C(=O)N2C)O1`: the cytotoxicity call is “inactive”.

Consider `C[C@@H]1CN([C@H](C)CO)C(=O)c2cc(NC(=O)Nc3ccc(C(F)(F)F)cc3)ccc2O[C@@H]1CN(C)Cc1ccccc1`, for which the cytotoxicity call is “active”.

Turning to `C[C@@H]1CN([C@H](C)CO)C(=O)c2c(c3ccccc3n2C)-c2ccccc2CO[C@H]1CN(C)C(=O)Nc1cccc(F)c1`, the cytotoxicity call was “inactive”.

For the compound `C[C@@H]1CN([C@@H](C)CO)C(=O)c2cc(NC(=O)Nc3ccc(F)cc3)ccc2O[C@@H](C)CCCCO[C@H]1CN(C)S(=O)(=O)c1ccccc1`, the cytotoxicity call is “inactive”.

For `C[C@@H]1CCCCO[C@H](CN(C)Cc2ccc(C(F)(F)F)cc2)[C@H](C)CN([C@@H](C)CO)C(=O)c2cc(NS(=O)(=O)c3ccccc3)ccc2O1`, the cytotoxicity call was “active”.

In the case of `C[C@H]1CCCCO[C@H](CN(C)S(=O)(=O)c2ccc(Cl)cc2)[C@@H](C)CN([C@@H](C)CO)C(=O)c2cc(NC(=O)CCC(F)(F)F)ccc2O1`, the cytotoxicity call is “active”.

Consider `N=C(N=C(N)N)Nc1cccc(Cl)c1`, for which the cytotoxicity call was “inactive”.

Regarding `C[C@@H]1CN([C@@H](C)CO)C(=O)c2cc(NC(=O)Nc3ccc(C(F)(F)F)cc3)ccc2O[C@H]1CN(C)Cc1ccncc1`, the cytotoxicity call was “active”.

As for `O=C(O)[C@@H](O)c1ccccc1`, the cytotoxicity call was “inactive”.

In the case of `C[C@@H]1CCCCO[C@H](CN(C)CC2CCCCC2)[C@@H](C)CN([C@H](C)CO)C(=O)c2cc(NC(=O)Nc3cccc4ccccc34)ccc2O1`, the cytotoxicity call is “active”.

On to `C[C@@H]1CC[C@@]2(OC1)O[C@H]1C[C@H]3[C@H]4CC=C5C[C@@H](O[C@@H]6O[C@H](CO)[C@@H](O[C@@H]7O[C@@H](C)[C@H](O)[C@@H](O)[C@H]7O[C@@H]7O[C@@H](C)[C@H](O)[C@@H](O)[C@H]7O)[C@H](O)[C@H]6O)CC[C@]5(C)[C@@H]4CC[C@]3(C)[C@H]1[C@@H]2C`, for which the cytotoxicity call was “active”.

Consider `OCCCn1cnnc1`, for which the cytotoxicity call was “inactive”.

In the case of `CCS(=O)(=O)N1CC[C@]2(CC1)CN(Cc1ccc3c(c1)OCO3)[C@H](CO)c1c2c2ccc(cc2n1C)OC`, the cytotoxicity call is “inactive”.

Take `C[C@@H]1CN([C@@H](C)CO)C(=O)c2cc(NC(=O)Nc3ccccc3)ccc2O[C@@H](C)CCCCO[C@H]1CN(C)C(=O)Nc1ccc(C(F)(F)F)cc1`: the cytotoxicity call was “inactive”.

For the compound `CN(C)C(=O)COC[C@]12COC[C@H]1CN(S(C)(=O)=O)C2`, the cytotoxicity call is “inactive”.

For the compound `C[C@H]1CN([C@@H](C)CO)C(=O)c2cccc(NC(=O)C3CC3)c2O[C@@H]1CN(C)Cc1ccc(Oc2ccccc2)cc1`, the cytotoxicity call is “inactive”.

As for `O=C1c2ccccc2C(=O)c2c(NCCNCCO)ccc(NCCNCCO)c21`, the cytotoxicity call was “active”.

`C[C@H]1CCCCO[C@H](CN(C)C(=O)C2CCCCC2)[C@@H](C)CN([C@@H](C)CO)C(=O)c2cc(NC(=O)Nc3ccc(C(F)(F)F)cc3)ccc2O1`: the cytotoxicity call was “inactive”.

In the case of `C[C@@H]1CCCCO[C@H](CN(C)S(=O)(=O)c2cn(C)cn2)[C@H](C)CN([C@@H](C)CO)C(=O)c2cc(NC(=O)CCCN(C)C)ccc2O1`, the cytotoxicity call is “inactive”.

`C[C@H]1CCCCO[C@H](CN(C)S(=O)(=O)c2ccc(Cl)cc2)[C@@H](C)CN([C@@H](C)CO)C(=O)c2cc(NC(=O)C3CCCCC3)ccc2O1`: the cytotoxicity call was “inactive”.

Turning to `COc1ccc(S(=O)(=O)N[C@H]2CC[C@@H](CC(=O)N3CCC(Cc4ccccc4)CC3)O[C@@H]2CO)cc1`, the cytotoxicity call is “inactive”.

With `COCCNC(=O)c1ccc(N2C[C@H]3C[C@@H](C2)c2cccc(=O)n2C3)c(NC(=O)c2ccc(OC)cc2)c1`, the cytotoxicity call was “inactive”.

With `C[C@@H]1CN([C@@H](C)CO)C(=O)Cc2cc(NC(=O)Nc3ccccc3)ccc2O[C@@H]1CN(C)Cc1ccc(-c2ccccc2)cc1`, the cytotoxicity call is “inactive”.

Regarding `Cc1ccc(S[C@]2(C(=O)NCCCN(C)C)CC(=O)N(Cc3ccccc3C(F)(F)F)[C@@H]2c2ccc(CO)cc2)cc1`, the cytotoxicity call was “inactive”.

Turning to `C[C@@H]1CCCCO[C@H](CN(C)S(=O)(=O)c2ccccc2)[C@H](C)CN([C@@H](C)CO)C(=O)c2cc(NC(=O)Nc3ccc(C(F)(F)F)cc3)ccc2O1`, the cytotoxicity call was “active”.

Consider `CC(C)NC(=O)N(C)C[C@@H]1OCc2cnnn2CCCC(=O)N([C@H](C)CO)C[C@H]1C`, for which the cytotoxicity call was “inactive”.

Consider `CN(C)c1nc2c([nH]1)c(=O)[nH]c(=O)n2C`, for which the cytotoxicity call was “inactive”.

Regarding `C[C@@H]1CCCCO[C@H](CN(C)Cc2ccc(C(=O)O)cc2)[C@@H](C)CN([C@@H](C)CO)C(=O)c2cc(NC(=O)Nc3ccccc3)ccc2O1`, the cytotoxicity call is “inactive”.

On to `C[C@H](CO)N1C[C@H](C)[C@@H](CN(C)C(=O)Nc2cccc3ccccc23)OCCCC[C@H](C)Oc2ccc(NC(=O)CCCN(C)C)cc2C1=O`, for which the cytotoxicity call was “inactive”.

Turning to `COc1ccc(NC(=O)N(C)C[C@H]2OCCCC[C@H](C)Oc3ccc(NC(=O)Nc4ccccc4)cc3C(=O)N([C@@H](C)CO)C[C@@H]2C)cc1`, the cytotoxicity call is “inactive”.

On to `C=CCOC(=O)[C@H]1[C@@H]2C(=O)O[C@@H](c3ccccc3)[C@@H](c3ccccc3)N2[C@@H](c2ccc(OCCOC(=O)[C@H]3C[C@H]4C(=O)N[C@@H](Cc5ccccc5)C(=O)N4[C@H]3c3ccc(O)cc3)cc2)[C@]12C(=O)Nc1ccc(I)cc12`, for which the cytotoxicity call was “inactive”.

Regarding `COc1ccc(NC(=O)N(C)C[C@@H]2Oc3ccc(NC(=O)CCCCCC(=O)Nc4ccccc4N)cc3CC(=O)N([C@@H](C)CO)C[C@@H]2C)cc1`, the cytotoxicity call is “inactive”.

For the compound `C[C@@H]1CN([C@@H](C)CO)C(=O)c2cccc(NC(=O)Nc3ccc(C(F)(F)F)cc3)c2O[C@@H]1CN(C)Cc1ccc(C(F)(F)F)cc1`, the cytotoxicity call was “inactive”.

`COc1ccc(CN(C)C[C@@H]2Oc3ccc(NC(=O)Nc4cccc5ccccc45)cc3C(=O)N([C@H](C)CO)C[C@H]2C)cc1`: the cytotoxicity call was “inactive”.

Turning to `C[C@@H]1CN([C@@H](C)CO)C(=O)c2cc(NC(=O)CCCN(C)C)ccc2O[C@H]1CN(C)Cc1ccccc1`, the cytotoxicity call is “inactive”.

Regarding `C[C@H](CO)N1C[C@H](C)[C@@H](CN(C)Cc2ccc(Oc3ccccc3)cc2)Oc2ccc(NC(=O)Nc3ccc(C(F)(F)F)cc3)cc2CC1=O`, the cytotoxicity call is “active”.

For the compound `COc1cc(OC)c(NC(=O)Cn2c(=O)n(-c3ccc(CC(=O)NC[C@H]4CCCO4)cc3)c(=O)c3ccccc32)cc1Cl`, the cytotoxicity call is “inactive”.

Turning to `CN1C(=O)[C@@H](O)N(c2ccccc2)C1=O`, the cytotoxicity call is “inactive”.

On to `C[C@H](CO)N1C[C@H](C)[C@@H](CN(C)C(=O)Nc2ccc3c(c2)OCO3)Oc2ccc(NC(=O)Nc3cccc4ccccc34)cc2C1=O`, for which the cytotoxicity call is “inactive”.

For the compound `C[C@@H]1CN([C@H](C)CO)C(=O)c2cc(NC(=O)CCCN(C)C)ccc2O[C@@H]1CN(C)C(=O)Nc1ccc2c(c1)OCO2`, the cytotoxicity call was “inactive”.

With `C[C@H]1CN([C@@H](C)CO)C(=O)c2cccc(NC(=O)C3CC3)c2O[C@@H]1CN(C)S(=O)(=O)c1ccc(F)cc1`, the cytotoxicity call is “inactive”.

In the case of `Cc1noc(C)c1NC(=O)Nc1ccc2c(c1)C(=O)N([C@H](C)CO)C[C@@H](C)[C@H](CN(C)S(=O)(=O)c1ccc(F)cc1)OCCCC[C@@H](C)O2`, the cytotoxicity call is “inactive”.

For `COc1ccc(S(=O)(=O)Nc2cccc3c2O[C@@H](CN(C)C(=O)Nc2cccc4ccccc24)[C@H](C)CN([C@@H](C)CO)C3=O)cc1`, the cytotoxicity call was “active”.

Turning to `C[C@@H]1CN([C@H](C)CO)C(=O)c2cc(NC(=O)Nc3ccccc3)ccc2O[C@@H](C)CCCCO[C@@H]1CN(C)C(=O)C1CCCCC1`, the cytotoxicity call is “inactive”.

In the case of `CO[C@H]1C[C@@H](C[C@@H](C)[C@H]2CC(=O)[C@H](C)/C=C(\C)[C@@H](O)[C@H](OC)C(=O)[C@H](C)C[C@H](C)/C=C/C=C\C=C(C)[C@H](OC)C[C@@H]3CC[C@@H](C)[C@@](O)(O3)C(=O)C(=O)N3CCCC[C@H]3C(=O)O2)CC[C@H]1OC(=O)C(C)(CO)CO`, the cytotoxicity call is “active”.
